Test [1] is described as follows: anti-His antibody binders, primary screen, artefact control for SMM control protein annotation, biochemical, small-molecule microarray, 635 nm fluorescence (AID 1128).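 Also: score merges feature fluorescence with signal-to-noise for each printed compound spot.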 The settings on record: anti-His Alexa647 antibody binding, higher = more signal.
Test [2] relates to Human papillomavirus type 1a E7 protein (residues 1-88). Briefly: HPV1a E7 small-molecule binders, primary screen, biochemical, small-molecule microarray, residues 1-88, 635 nm (AID 1129). As to conditions: small-molecule microarray binding, fluorescence 635 nm; higher = more signal.
Test [3] deals with Focal adhesion kinase 1 (Homo sapiens) (UniProt Q05397). Briefly: small-molecule microarray binders of FAK, primary screen, biochemical, 635/667 nm fluorescence, BSA, DTT (AID 1130).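 Also: composite of spot emission at 667 nm and signal to noise over triplicate slides.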 The settings on record: PTK2 binding, 635 nm fluorescence, higher = more signal.
Focal adhesion kinase 1 (Homo sapiens), sequence (Q05397 whole entry, looked up): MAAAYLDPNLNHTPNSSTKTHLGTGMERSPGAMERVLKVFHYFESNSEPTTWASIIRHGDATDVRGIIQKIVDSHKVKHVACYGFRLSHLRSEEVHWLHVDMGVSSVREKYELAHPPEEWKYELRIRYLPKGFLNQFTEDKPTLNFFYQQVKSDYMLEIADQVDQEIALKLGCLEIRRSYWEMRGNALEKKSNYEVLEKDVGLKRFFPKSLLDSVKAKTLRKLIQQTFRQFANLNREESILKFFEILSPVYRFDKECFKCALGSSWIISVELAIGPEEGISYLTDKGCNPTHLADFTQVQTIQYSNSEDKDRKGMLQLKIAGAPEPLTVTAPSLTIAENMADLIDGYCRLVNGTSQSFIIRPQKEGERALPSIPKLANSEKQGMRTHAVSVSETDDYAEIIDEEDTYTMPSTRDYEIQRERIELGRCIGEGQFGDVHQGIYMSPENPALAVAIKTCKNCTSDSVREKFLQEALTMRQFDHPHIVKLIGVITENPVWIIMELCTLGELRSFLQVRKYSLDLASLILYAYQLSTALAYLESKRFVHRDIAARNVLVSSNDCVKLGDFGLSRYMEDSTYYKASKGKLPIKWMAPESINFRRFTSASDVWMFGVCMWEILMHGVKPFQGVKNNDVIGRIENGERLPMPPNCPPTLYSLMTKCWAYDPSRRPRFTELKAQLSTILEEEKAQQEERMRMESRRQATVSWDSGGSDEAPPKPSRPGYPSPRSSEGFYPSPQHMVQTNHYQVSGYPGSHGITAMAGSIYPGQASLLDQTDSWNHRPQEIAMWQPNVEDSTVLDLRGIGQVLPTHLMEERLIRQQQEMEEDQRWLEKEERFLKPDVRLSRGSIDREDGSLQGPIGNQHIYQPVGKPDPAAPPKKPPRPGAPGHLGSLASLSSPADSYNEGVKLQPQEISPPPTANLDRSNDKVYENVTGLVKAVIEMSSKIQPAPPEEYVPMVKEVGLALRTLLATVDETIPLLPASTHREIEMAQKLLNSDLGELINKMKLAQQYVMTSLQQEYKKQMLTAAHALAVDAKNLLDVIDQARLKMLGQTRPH
Test [4] relates to Fibrinogen (Alexa647-labelled). Briefly: fibrinogen binders on compound microarrays, profiling panel, artefact control for SMM control-protein annotation, biochemical, small-molecule microarray, 635/667 nm fluorescence (AID 1131).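 Also: z-score merges 667 nm fluorescence with per-spot signal-to-noise over triplicate slides.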 The settings on record: fibrinogen-A647 binding fluorescence, higher = more signal.
Test [5] deals with Follistatin (Homo sapiens) (UniProt P19883). Briefly: follistatin binders on small-molecule microarrays, primary screen, biochemical, small-molecule microarray, 635/667 nm fluorescence (AID 1132). As to conditions: FST binding, 635 nm fluorescence, higher = more signal.
Follistatin (Homo sapiens), sequence (P19883 whole entry, looked up): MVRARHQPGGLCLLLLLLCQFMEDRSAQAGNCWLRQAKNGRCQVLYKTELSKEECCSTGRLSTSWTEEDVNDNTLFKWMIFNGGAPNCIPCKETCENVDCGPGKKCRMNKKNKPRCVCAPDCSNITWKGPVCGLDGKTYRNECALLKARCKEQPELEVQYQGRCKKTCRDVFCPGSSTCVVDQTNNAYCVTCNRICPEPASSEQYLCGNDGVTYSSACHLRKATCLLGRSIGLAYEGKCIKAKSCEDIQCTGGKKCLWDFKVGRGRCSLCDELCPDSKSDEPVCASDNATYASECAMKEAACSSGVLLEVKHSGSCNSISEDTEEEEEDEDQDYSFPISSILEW
The target in test [6] is Fibroblast growth factor 2 (Homo sapiens) (UniProt P09038). Briefly: FGF2 binders on small-molecule microarrays, primary screen, biochemical, small-molecule microarray, 635/667 nm fluorescence (AID 1133). As to conditions: small-molecule microarray binding, FGF2, fluorescence 635/667; higher = more signal.
Fibroblast growth factor 2 (Homo sapiens), sequence (P09038 whole entry, looked up): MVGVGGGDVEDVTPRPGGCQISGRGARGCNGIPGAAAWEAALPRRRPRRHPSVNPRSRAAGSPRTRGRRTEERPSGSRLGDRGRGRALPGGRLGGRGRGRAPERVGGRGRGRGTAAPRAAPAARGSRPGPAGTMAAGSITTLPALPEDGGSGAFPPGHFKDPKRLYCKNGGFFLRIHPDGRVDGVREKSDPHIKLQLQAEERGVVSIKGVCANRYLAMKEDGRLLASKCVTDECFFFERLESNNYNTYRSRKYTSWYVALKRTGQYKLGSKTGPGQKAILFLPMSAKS
A short description of test [7]: mitochondrial membrane potential change in A549 cells, profiling panel, cell-based, JC-1 fluorescence, basal, 24 h, 100 nL (AID 1138).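 Also: A549 lung adenocarcinoma cells under basal conditions with no added stimulus; test concentration not given here.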 As to conditions: higher = more signal.
Test [8] has as its system Lefty1. Briefly: Lefty1 binders on small-molecule microarrays, primary screen, biochemical, small-molecule microarray, 635/667 nm fluorescence (AID 1139). The settings on record: small-molecule microarray binding, fluorescence 635/667; higher = more signal.
Test [9] concerns wheat germ agglutinin (Triticum aestivum), Alexa647-labelled. Briefly: wheat germ agglutinin binders on compound microarrays, profiling panel, artefact control for SMM control-protein annotation, biochemical, small-molecule microarray, 635/667 nm fluorescence (AID 1140).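 Also: score merges 667 nm feature emission with signal to noise over triplicate slides.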 The settings on record: WGA-A647 binding, 635 nm fluorescence, higher = more signal.
The target in test [10] is Luciferin 4-monooxygenase (Photinus pyralis) (UniProt P08659). The test is described as follows: firefly luciferase enzyme inhibitors, primary screen, biochemical, luminescence, purified enzyme, 2006 set (AID 1141).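 Also: cell-free assay with purified firefly luciferase at 100 ng per well in PBS; test concentration not given here.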 As to conditions: SteadyGlo luminescence, 30 min, higher = more signal, called active from +8 up or from −8 down.
Luciferin 4-monooxygenase (Photinus pyralis), sequence (P08659 whole entry, looked up): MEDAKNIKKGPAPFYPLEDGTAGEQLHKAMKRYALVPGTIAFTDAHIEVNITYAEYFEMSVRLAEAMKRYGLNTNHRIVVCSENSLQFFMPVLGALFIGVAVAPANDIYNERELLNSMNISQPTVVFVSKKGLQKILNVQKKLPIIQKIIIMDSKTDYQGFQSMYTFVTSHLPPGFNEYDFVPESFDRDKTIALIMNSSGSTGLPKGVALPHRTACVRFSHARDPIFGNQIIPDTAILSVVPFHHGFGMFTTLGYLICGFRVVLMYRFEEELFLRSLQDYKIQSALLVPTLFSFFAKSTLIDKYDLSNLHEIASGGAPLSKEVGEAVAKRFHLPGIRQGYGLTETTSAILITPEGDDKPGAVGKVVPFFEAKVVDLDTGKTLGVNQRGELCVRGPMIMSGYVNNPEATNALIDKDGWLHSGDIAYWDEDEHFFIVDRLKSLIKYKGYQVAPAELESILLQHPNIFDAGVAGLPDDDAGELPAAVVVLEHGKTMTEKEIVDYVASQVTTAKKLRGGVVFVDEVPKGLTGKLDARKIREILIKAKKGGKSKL
Test [11] deals with Wnt5a (protein binding on small-molecule microarray). Briefly: Wnt5a binders on small-molecule microarray, primary screen, biophysical, 635/667 nm fluorescence (AID 1142).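 Also: fluorescence read at 667 nm with signal to noise per printed feature.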 The settings on record: 635 nm fluorescence, higher = more signal.
Test [12] can be described thus: cell viability in Huh7 cells, primary screen, cytotoxicity control for HCV replication inhibitor project, CellTiter-Glo luminescence, basal, 48 h (AID 1143).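 Also: Huh7 hepatoma cells carrying a hepatitis C replication reporter with no stimulus; test concentration not given here.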 The settings on record: Huh7 HCV replicon, higher = more signal, called active from +8 up or from −8 down.
Test [13] in a line: P. aeruginosa biofilm formation inhibitors, primary screen, PAO1 strain, BacTiter-Glo luminescence, LB-PBS (AID 1144). The settings on record: 12 h, higher = more signal.
A short description of test [14]: CREB reporter modulators without forskolin, primary screen, cell-based, PC12, CRE-LacZ reporter, unstimulated (AID 1145). As to conditions: no forskolin, luminescence, 4.5 h, higher = more signal, called active from +8 up or from −8 down.
Test [15] is described as follows: CREB reporter modulators under forskolin, primary screen, cell-based, PC12, CRE-LacZ reporter, forskolin-stimulated (AID 1146).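 Also: PC12 cells with 6xCRE LacZ reporter stimulated by forskolin 10 µM; beta-galactosidase reporter signal reflecting CREB driven transcription.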 The settings on record: luminescence, 4.5 h, higher = more signal, called active from +8 up or from −8 down.
Test [16] addresses Streptavidin (Streptomyces avidinii) (UniProt P22629). The test is described as follows: streptavidin binders on small-molecule microarray, primary screen, artefact control for SMM compound annotation, biophysical, 635/667 nm fluorescence (AID 1147).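 Also: signal reflects streptavidin binding to arrayed compounds as a control protein.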 As to conditions: streptavidin binding, higher = more signal.
The nature of test [17]: small-molecule binders of probe aInhba, primary screen, biochemical, small-molecule microarray, 635/667 nm fluorescence (AID 1148).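 Also: score merges 667nm spot fluorescence with signal-to-noise for antibody binding to printed compounds.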 The settings on record: higher = more signal.
Test [18] has as its target Torsin-1A (Homo sapiens) (UniProt O14656). Briefly: torsin A binders from cell lysate, primary screen, small-molecule microarray, wild-type, 635/667 nm (AID 1149). The settings on record: COS7 hTOR1A-WT lysate, 635 nm fluorescence, higher = more signal.
The target is the same in test [19]. Briefly: small-molecule binders of mutant TOR1A in lysate, primary screen, cell lysate, small-molecule microarray, COS7 lysate, 635/667 nm fluorescence (AID 1150).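 Also: score pools 667 nm emission and signal to noise measuring lysate protein binding.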 The settings on record: COS7 hTOR1A mutant lysate, 635 nm fluorescence, higher = more signal.
Test [20] has as its system Sonic hedgehog protein (Shh). The test is described as follows: small-molecule binders of Shh protein, primary screen, biochemical, small-molecule microarray, 635/667 nm fluorescence (AID 1151).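 Also: Shh protein binding to compounds spotted on small-molecule microarray slides; score combines spot fluorescence intensity with signal-to-noise across triplicate slides.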 The settings on record: small-molecule microarray binding, 635 nm fluorescence; higher = more signal.

Active and inactive are the calls of the source. Unless noted, no rule for the calls is given here.

Streptavidin (Streptomyces avidinii), sequence (P22629 whole entry, looked up): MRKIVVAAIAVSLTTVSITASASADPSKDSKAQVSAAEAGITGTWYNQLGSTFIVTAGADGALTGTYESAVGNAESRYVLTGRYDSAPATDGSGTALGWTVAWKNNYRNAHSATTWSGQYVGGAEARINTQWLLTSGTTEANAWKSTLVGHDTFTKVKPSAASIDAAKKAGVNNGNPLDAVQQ
Torsin-1A (Homo sapiens), sequence (O14656 whole entry, looked up): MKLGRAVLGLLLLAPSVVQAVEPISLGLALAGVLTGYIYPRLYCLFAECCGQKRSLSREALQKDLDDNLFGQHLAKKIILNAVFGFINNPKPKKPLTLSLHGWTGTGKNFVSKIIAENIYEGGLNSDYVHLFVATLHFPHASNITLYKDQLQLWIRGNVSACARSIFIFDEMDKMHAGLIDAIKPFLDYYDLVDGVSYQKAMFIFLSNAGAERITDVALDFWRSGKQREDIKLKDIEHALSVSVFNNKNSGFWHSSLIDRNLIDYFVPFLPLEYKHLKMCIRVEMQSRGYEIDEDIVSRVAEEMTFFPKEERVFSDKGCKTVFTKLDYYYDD

Turning to `COc1ccc(C#Cc2ccc3c(c2)[C@]2(C(=O)N3)[C@H](c3ccc(OCCO)cc3)N3[C@H](c4ccccc4)[C@H](c4ccccc4)OC(=O)[C@H]3[C@@H]2C(=O)N2CCN(c3ncccn3)CC2)cc1`, the composite z-score in test [1] is 0.197; in test [2], 0.816; in test [3], 0.0451; in test [4], 0.771; in test [5] it was 1.01; in test [6], 0.0495. In addition, the composite z-score in test [8] was 0.305; in test [9], 0.776; in [11], 0.0992; in [16], 0.819; in [17], -0.0521; in test [18] it was 0.433. Moreover, the values for the composite z-score in test [19] and in test [20] were 0.374 and 0.666, respectively. The z-score in test [7] was -1.38; in test [10], 0.713 (inactive); in test [12], -3.47 (inactive); in [13] it was -0.385 (inactive); in test [14], 0.0653 (inactive); in test [15], -0.239 (inactive).

For `CCC[C@@H]1C[C@@]1(CCC)[C@@H](NC(=O)c1cccs1)c1ccc(Cl)cc1`, the composite z-score in test [1] is -0.449; in [2] it was -0.375; in [3] it was -0.352; in test [4] it was 0.7; in test [5] it was -1.42; in test [6], -0.639. Also, the composite z-score was -1.69 in test [8]; 0.152 in test [9]; -0.551 in [11]; -0.7 in test [16]; -0.211 in test [17]; -0.312 in test [18]. In addition, the composite z-score in test [19] was -0.412; in test [20], -0.949. Besides, the z-score is -0.101 in [7]; -2.2 (inactive) in [10]; -2.21 (inactive) in [12]; 0.803 (inactive) in test [13]; 1.15 (inactive) in test [14]; -0.127 (inactive) in test [15].

On to `O=C1c2ccccc2C(=O)C2CC([C@H]3Oc4ccccc4S(=O)(=O)N4CCC[C@@H]34)=CCC12` (stereo not given in full), for which the composite z-score in test [1] is -0.0332; in test [2] it was 0.101; in test [3] it was 0.867; in test [4], 0.788; in test [5] it was -0.0849; in test [6], 0.189. In addition, the composite z-score in test [8] is -0.02; in [9], 0.47; in test [11], -0.0428; in test [16], 0.161; in [17] it was -0.0471; in test [18] it was 0.208. Also, the composite z-score in test [19] is 0.402; in test [20], -0.133. The z-score in test [7] was -0.309; in [10], -0.759 (inactive); in test [12], -3.06 (inactive); in test [13], 0.618 (inactive); in test [14] it was 6.12 (inactive); in test [15], -1.59 (inactive).

Regarding `CC(=O)NCCCC[C@@H]1NC(=O)[C@H]2C[C@@H](C(=O)NCCCCCN)[C@@H](c3cccc(OCCO)c3)N2C1=O`, the composite z-score in test [1] stood at 2.38; in test [2], 0.759; in [3], 1.38; in [4], 0.829; in [5], 0.763; in test [6], 0.275. Besides, the composite z-score in test [8] was 0.279; in test [9], 1.1; in [11], 0.292; in test [16], 0.688; in test [17] it was -0.102; in test [18], 0.455. Moreover, the composite z-score in [19] was 0.0709; in [20], -0.0725. Also, the z-score in test [7] was 0.0821; in test [10], -0.0548 (inactive); in [12], -0.532 (inactive); in test [13] it was 0.00194 (inactive); in [14], -0.675 (inactive); in [15], -1.44 (inactive).

Turning to `C=CCNC(=O)[C@H]1[C@@H]2C(=O)O[C@@H](c3ccccc3)[C@@H](c3ccccc3)N2[C@@H](c2ccc(OCCO)cc2)[C@]12C(=O)N(C(=O)OCCOC)c1ccc(C#CC3=CCCCC3)cc12`, the composite z-score in [1] was 1.56; in test [2], 1.2; in test [3] it was 0.485; in [4], 0.968; in test [5], 1.17; in test [6], 1.25. For the same molecule, the composite z-score in test [8] was 0.949; in [9], 1.17; in test [11], -0.0184; in test [16], 0.716; in test [17] it was 0.18; in [18] it was 0.689. Besides, the composite z-score in test [19] was 0.868; in test [20], 1.32. In addition, the z-score in test [7] was -0.615; in test [10], -1.77 (inactive); in test [12], -4.77 (inactive); in test [13] it was 1.09 (inactive); in [14], -0.0647 (inactive); in test [15] it was -0.638 (inactive).

(Values after PubChem BioAssay.)
